# Rows were chosen to be rich in hits. Some 7.3% of all compounds tested hit in one or more screens of this group.
# HCMV antiviral: human cytomegalovirus inhibition. HFF cells, HCMV-luciferase reporter, 72 h; stronger effect = lower value. activity change, negative = inhibition, % at 57.5 µM. hit rate 4.5% among 410,000. AID 1259415; in the data active = activity change below about -60%; inconclusive = no clear call, values can overlap the other calls; inactive = above about -39%
#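 Screen run at 2 compound doses on HFFs infected with reporter HCMV, MOI 1 PFU/cell. Luciferase activity from cell lysates at 72 h post infection gave inhibition relative to buffer-only and Salinomycin wells.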
# AmpC inh detg: AmpC beta-lactamase inhibition with detergent present | P00811 | AmpC hydrolysis of nitrocefin, absorbance 480 nm, 0.01% Triton | Potency, µM (top dose mostly 114 µM), without a hit: top-dose activity change, negative = inhibition, most hits filed as inhibitors | hit rate 0.041% among 370,000 | AID 485294;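 note: potency is the fitted concentration of half-maximal effect; 0% = no-compound wells and -100% = no-enzyme wells; nearly all actives have a fitted effect of over 25% in size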
# Target sequence (P00811 whole entry, looked up): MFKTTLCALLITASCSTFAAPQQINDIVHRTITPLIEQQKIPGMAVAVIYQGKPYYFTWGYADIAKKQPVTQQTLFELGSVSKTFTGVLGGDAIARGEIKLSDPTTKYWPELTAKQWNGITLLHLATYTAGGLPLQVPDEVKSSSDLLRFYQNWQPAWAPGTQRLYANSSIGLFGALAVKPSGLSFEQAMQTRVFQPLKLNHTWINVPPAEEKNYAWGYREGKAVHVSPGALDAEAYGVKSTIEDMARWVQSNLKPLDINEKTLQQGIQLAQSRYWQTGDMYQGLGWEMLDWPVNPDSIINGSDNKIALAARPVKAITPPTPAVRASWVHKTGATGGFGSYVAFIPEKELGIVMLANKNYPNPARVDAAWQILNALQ
#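 20 mM phosphate pH 7.0 + 0.01% (detergent screen) or 0.0001% Triton X-100; 5.3 nM AmpC reagent; cpd preinc 15 min RT; nitrocefin (800 uM stock) to start; A480 q20 s × 4 min; Activity was normalised to no-enzyme and no-compound control wells.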
# HCV inhibitor: blocks hepatitis C virus. Huh7.5.1 HCVcc-Cre infection, luciferase reporter, 44 h. Potency, µM (series often up to 41.8 µM), for the others: at the top dose activity change, negative = inhibition, usual class: inhibitors. hit rate 3.4% among 340,000. AID 651820; note: potency is the fitted concentration of half-maximal effect
#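 Reporter virus HCVcc-Cre (~0.5 moi) infects cells exposed to compound; seeding density 1,000 cells/well with 4 h settling beforehand. Luminescence, 15 sec read, taken 44 h post-infection following a 15 min RT substrate incubation.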
# AmpC no deterg: inhibitors of E. coli AmpC beta-lactamase without detergent | P00811 | AmpC nitrocefin hydrolysis, absorbance 480 nm, 0.0001% Triton | Potency, µM (top dose mostly 57.1 µM), inactives show at the top dose activity change, negative = inhibition, most hits filed as inhibitors | hit rate 0.52% among 330,000 | AID 485341;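 note: potency is the fitted concentration of half-maximal effect; plate controls were no compound for no effect and no enzyme for full effect; nearly all actives have a fitted effect of over 20% in size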
#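 AmpC (5.3 nM in the dispensed reagent) in 20 mM phosphate pH 7.0 with 0.01% (detergent screen) or 0.0001% Triton X-100 was preincubated with compounds for 15 min at room temperature. Nitrocefin was then added from an 800 uM solution, and hydrolysis was followed at 480 nm.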
# FMDV inh: blocks foot and mouth disease virus; Potency, µM (highest dose often 57.9 µM), inactives show at the highest dose activity change, negative = inhibition, usual class: inhibitors; FMDV antiviral cell-based qHTS; hit rate 1.2% among 410,000; calls by dose curve; tested in HEK293T cells; note: read-out not given here; potency is the fitted concentration of half-maximal effect; nearly all actives have a fitted effect of over 45% in size
# * = called active by the depositor; ? = inconclusive; / = no result shown; [ ] = another dose, or the depositor's remark. Unless noted, calls come from the whole dose curve; as a rule, active = well fitted curve in the direction sought with a large enough effect; inconclusive = small, poorly fitted or top-dose-only effect, or another doubt; inactive = no such curve, though single readings can be large; an effect the other way counts as inactive or inconclusive. Unless noted, % is set by controls: 0 for no effect and ±100 for the full control effect.
SMILES,HCMV antiviral,AmpC inh detg,HCV inhibitor,AmpC no deterg,FMDV inh
CC(=O)c1ccc(NC(=O)Cn2c(=O)cc(C)c3c(C)nn(-c4cccc(F)c4)c32)cc1,3.7,8.2%,/,/,6.8%
CCc1ccc(S(=O)(=O)N(C(=O)Oc2ccccc2)c2ccc3oc(C)c(C(=O)OC)c3c2)cc1,-70.9*,10.5%,/,/,-13.5%
CCc1cccc(N=c2c([N+](=O)[O-])nn(-c3ccc(Cl)cc3)n2O)c1,73.0,-7.2%,?,-40.3%,-26.8%
Cc1ccc(Cn2cnc3c(cnn3C(C)(C)C)c2=O)cc1,?,-5.8%,11.2µM*,-15.9%,25.1µM*
Cc1ccc(NC(=O)c2ccc3c(=O)n4c(nc3c2)CCC4)cc1F,8.5,-0.6%,?,-17.3%,-7.3%
Clc1ccc(Cl)c2sc(N3CCOCC3)nc12,7.9,/,12.6µM*,/,35.2%
COc1ccccc1OC1=NS(=O)(=O)c2ccccc21,33.7,-7.5%,21.9%,-1.7%,39.8µM*
Cc1ccc(NC(=O)C(NS(=O)(=O)c2ccc3c(c2)CCC(=O)N3)c2ccccc2)cc1C (stereo unspecified),55.3,-7.6%,/,/,43.5%
COc1ccc(N2CCN(C(=O)CCN3C(=S)NC(C)(C)CC3C)CC2)cc1 (stereo unspecified),-7.5,3.5%,8.5%,-0.5%,3.9%
Cc1ccc(C(=O)N[C@H](C(=O)Nc2sccc2C(N)=O)C(C)C)cc1,?,-11.8%,-20.1%,-26.1%,4.2%
CCOC(=O)C(C(=O)NCCCN1CCOCC1)C1CCCCC1 (stereo unspecified),-104.7*,?,23.5%,-5.0%,-0.9%
Cc1ccc(CS(=O)(=O)c2ncc(Cl)c(C(=O)Nc3nc4ccc(C)cc4s3)n2)cc1,-107.0*,23.0%,/,/,?
C=CCc1cccc(/C=N/NC(=O)c2ccccc2OC)c1O,-97.4*,0.9%,?,-34.4%,44.2%
CCOC(=O)C(=O)N(C)c1c(CC)nc2c(OCCC3CCCCC3)cccn12,-10.2,/,/,/,-13.5%
O=C(CN1C(=O)COc2ccccc21)NCCN1CCCC1,0.0,2.0%,15.1%,1.3%,-5.5%
CCOC(=O)[C@]12CCC=C1N(Cc1ccc(Cl)cc1Cl)C(=O)[C@H](CC(=O)NCc1ccc(OC)c(OC)c1)C2,-92.6*,/,/,/,?
C[C@H](NC(=O)[C@H]1N2C(=O)c3ccccc3C2SC1(C)C)C(=O)N1CCC[C@H]1CO (stereo partly specified),-12.8,-8.0%,9.8%,108.6%,-11.6%
N#Cc1ccccc1Cn1cc(/C=C/[N+](=O)[O-])c2ccccc21,-100.7*,?,?,-34.5%,14.1µM*
COCCNC(=S)NNC(=O)c1cc(-c2cccnc2)nc2ccccc12,-0.6,1.3%,-9.1%,-23.6%,10.3%
COc1ccc(NC(=O)C2CCCN(S(=O)(=O)c3ccc(C)cc3)C2)cc1OC (stereo unspecified),25.0,-7.2%,-21.7%,1.1%,22.4µM*
CC1(C)CC2CC(C)(CN2S(=O)(=O)c2ccc(C(=O)Nc3cccc(S(=O)(=O)N4CCOCC4)c3)cc2)C1 (stereo unspecified),-91.5*,-7.1%,11.2µM*,23.6%,?
CC1=Nc2cc(C(=O)NCCCN3CCOCC3)ccc2Sc2c(C)ccc(C)c21,-68.5*,-11.0%,?,177.5%,-9.3%
CCOC(=O)C1CCCN(c2nc3c(S(=O)(=O)c4ccc(C)c(C)c4)nnn3c3ccc(Cl)cc23)C1 (stereo unspecified),5.9,20.9%,/,/,-9.7%
O=C(O)CCC(=O)OCCCc1cc2ccccc2c(=O)o1,?,/,12.5%,-4.8%,6.9%
COc1ccc(C(=O)Nc2oc(-c3ccccc3)c(-c3ccccc3)c2C#N)cc1,?,-5.6%,10µM*,8.91µM*,-17.7%
SMILES,HCMV antiviral,AmpC inh detg,HCV inhibitor,AmpC no deterg,FMDV inh
COc1ccc(-c2cc(Cl)cc3c(=O)c4ccccc4n(C)c23)cc1F,?,-10.5%,-8.7%,-8.6%,-16.8%
Cc1cccc(NC(=O)Cn2cc(C(=O)c3ccco3)c3ccccc32)c1C,-87.5*,-7.8%,/,/,0.0%
CCC(CC)C(=O)c1c[nH]c(C(=O)NCc2ccccc2OC)c1,2.3,-7.6%,-21.0%,-44.8%,39.8µM*
CCOC(=O)c1ccc[n+](CC(=O)c2ccc(OC)cc2)c1,36.1,-4.1%,6.7%,-8.8%,-19.8%
COc1cc(Nc2cc3c(cn2)cc(-c2cnn(C)c2)n3Cc2ccccc2)cc(OC)c1OC,-74.5*,/,/,/,/
COc1ccc(/C=N/c2nc3ccccc3n2CCN2CCCCC2)cc1OC,-63.9*,?,-3.3%,-31.0%,-15.7%
O=C1NC(=S)N/C1=C/c1cccn1-c1ccc([N+](=O)[O-])cc1,-7.6,-7.0%,-25.1%,-28.0%[11.4 µM],-8.9%
Nc1c(C(=O)Nc2cccc(C(=O)O)c2)sc2nc3c(cc12)CCCC3,94.5,?,4.3%,-30.7%,6.31µM*
O=C(/C=C/c1ccccc1)NC(=S)NNC(=O)c1cnccn1,-98.0*,5.5%,?,-14.3%,2.5%
N#CCSc1nnc(COc2cccc3ccccc23)n1-c1ccccc1,-14.9,-16.7%,?,43.2%,14.1µM*
O=C(Nc1cccc(F)c1)NC1(C(=O)N2CCC(O)CC2)CCCCC1,-99.0*,-8.1%,6.4%,-9.4%,12.6%
CN(C)c1ccc(Nc2nc3ccccc3n3nnnc23)cc1,-61.8*,9.4%,/,/,?
O=C1NN(c2ccc(F)c(Cl)c2)C(=O)/C1=C\c1cccc(OC(=O)c2cccs2)c1,141.1,-0.1%,3.5%,?,28.2µM*
COc1cccc(NC(=O)CCc2nc(-c3ccccc3F)no2)c1,5.3,1.8%,?,-28.7%,0.0%
CCCCN(C(=O)CCC(=O)Nc1cc(C)on1)C(C(=O)NC1CCCC1)c1ccccc1OCC (stereo unspecified),-4.7,0.0%,7.7%,58.7%,-10.8%
Cc1ccc(-c2nn(-c3ccccc3)cc2/C=N/NC(=O)CSc2nnc(C)n2-c2ccccc2)cc1,38.5,-8.3%,14.1µM*,85.9%,19.1%
Cc1cc(C)nc(SCc2nnc(SCC(=O)Nc3ccc(C)c(C)c3)n2Cc2ccco2)n1,33.5,2.0%,25.1µM*,96.5%,-0.6%
Clc1ccc(CSc2nc3ccncc3[nH]2)cc1,68.3,?,-10.9%,-28.0%,-58.6%
COc1ccc2nc(NC(=O)c3nc(S(=O)(=O)Cc4ccc(C)cc4)ncc3Cl)sc2c1,-99.6*,21.2%,/,/,-8.8%
COC(=O)C(c1ccccc1)(c1cn(C)c2ccccc12)C(Nc1ccc(OC)cc1)c1ccccc1 (stereo unspecified),-5.1,/,/,/,/

# High-throughput results as filed in PubChem.
